Only some compounds are listed: those with a hit (about 2.6% of all), similar ones and a draw of the others.
Cruzain Triton: qHTS Assay for Promiscuous and Specific Inhibitors of Cruzain (with detergent). Cruzipain (Trypanosoma cruzi), P25779. purified cruzain, Z-FR-AMC fluorescence, 0.01% Triton. Potency, µM, inactives show max response, negative = inhibition, most hits filed as inhibitors. 200,000 compounds, 0.43% hits. AID 1478, 2009;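 further: plate controls were neutral wells for no effect and buffer without enzyme for full effect; nearly all actives have a fitted effect of over 40% in size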
Target sequence (P25779 123-467 limits assumed): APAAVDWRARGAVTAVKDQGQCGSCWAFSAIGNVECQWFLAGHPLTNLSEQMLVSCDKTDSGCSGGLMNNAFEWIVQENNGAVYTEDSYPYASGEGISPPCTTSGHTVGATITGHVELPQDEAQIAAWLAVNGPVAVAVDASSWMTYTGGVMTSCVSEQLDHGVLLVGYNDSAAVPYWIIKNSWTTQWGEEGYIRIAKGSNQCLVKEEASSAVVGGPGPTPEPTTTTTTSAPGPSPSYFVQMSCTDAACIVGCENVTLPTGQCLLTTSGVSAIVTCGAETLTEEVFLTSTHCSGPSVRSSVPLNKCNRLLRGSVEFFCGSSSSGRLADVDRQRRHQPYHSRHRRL
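Cruzain (1.5 nM) preincubated 15 min at RT with compound in 100 mM sodium acetate pH 5.5, 5 mM DTT, 0.01% Triton X-100. Reaction started with 2 uM Z-FR-AMC; AMC fluorescence (ex 360/em 450 nm) change over 60 s gave rate.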
Cruzain inh noDet: qHTS Assay for Promiscuous and Specific Inhibitors of Cruzain (without detergent); 200,000 compounds, 2.3% hits; purified cruzain, Z-FR-AMC fluorescence, no detergent; Potency, µM, without a hit: max response, negative = inhibition, usual class: inhibitors; Cruzipain (Trypanosoma cruzi), P25779;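 further: plate controls were enzyme without inhibitor for no effect and buffer without enzyme for full effect; nearly all actives have a fitted effect of over 40% in size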
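Purified cruzain at 1.5 nM, pre-incubated 15 min with compound at room temperature in 100 mM sodium acetate pH 5.5, 5 mM DTT, 0.00005% Triton X-100. Reaction started with 2 uM Z-FR-AMC; AMC fluorescence increase over 60 s gives rate.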
* marks the source's active call; other numbers are inactive results; ? = inconclusive; / = no result shown. The call rests on the fitted dose curve; in most records, active means well fitted curve in the direction sought with a large enough effect; inconclusive means small, poorly fitted or top-dose-only effect, or another doubt; inactive means no such curve, though single readings can be large; an effect the other way counts as inactive or inconclusive. Potency means the concentration at half of the fitted maximal effect.

SMILES	Cruzain Triton	Cruzain inh noDet
CCOC(=O)c1cc(-c2ccc(C)cc2)n(CC(=O)NC2CCCCCC2)c1C	0%	7%
COC(=O)N1CCC2(CCCN(c3ccc(-c4ccccc4)cc3)C2)CC1	-5%	-5%
Cc1ccc(-n2c(=O)c3c(cnn3C)n(Cc3ccccc3F)c2=O)cc1	0%	9%
Nc1ccc(C(=O)Nc2nc3ccccc3s2)cc1	-9%	5%
O=c1c(CCc2ccccc2)nc2cnc(N3CCNCC3)nc2n1C1CC1	-2%	-11%
CC1=NN(c2nc(-c3ccc(C)cc3)cs2)C(=O)C1N=Nc1ccc2ccccc2c1 (stereo not drawn)	-7%	3.2µM*
COc1ccc(C)cc1S(=O)(=O)NCC(c1ccc(N(C)C)cc1)N1CCc2ccccc21 (stereo not drawn)	-5%	?
Cc1nc(N2CCCC2)ncc1C(=O)NCc1cccc(Cl)c1	-2%	7%
CC1(C)c2ssc(=S)c2-c2ccccc2N1C(=O)c1ccco1	-4%	?
COc1ccccc1CNC(=O)C(=O)NCC(c1cccnc1)N1CCN(c2ccc(F)cc2)CC1 (stereo not drawn)	-10%	?
Cc1sc2nc(CSc3cccc(C(F)(F)F)c3)[nH]c(=O)c2c1C	-3%	25µM*
Cc1ccc(C(=O)N/C(=C/c2cccc([N+](=O)[O-])c2)C(=O)NC(C)C)cc1	0%	-2%
O=C1CC(N2C(=O)/C(=C/C=C/c3ccccc3)SC2=S)C(=O)N1c1ccccc1 (stereo not drawn)	-6%	16µM*
COc1ccccc1/C=N/NC(=O)c1ccccc1NS(=O)(=O)c1ccc(C)cc1	-8%	-1%
CCn1nc(C)c(NC(=O)/C=C/c2ccc(OC)c(COc3ccc(Cl)cc3Br)c2)c1C	-2%	3%
COC(=O)c1oc2ccc(Br)cc2c1NC(=O)c1ccccc1	2%	13µM*
COc1ccc(C2C(C(=O)Nc3ccccc3)=C(C)Nc3nc(-c4ccc(Cl)cc4)nn32)cc1 (stereo not drawn)	3%	12%
Fc1ccc(Nc2nc(-c3ccoc3)nc3ccccc23)cc1	-10%	25µM*
CCN1C(=O)c2ccccc2Sc2ccc(NC(=O)Nc3ccc(Br)c(C)c3)cc21	-2%	7.9µM*
O=C(COC(=O)Cc1ccc(S(=O)(=O)N2CCCCC2)s1)Nc1ccc2c(c1)OCO2	-10%	10µM*
O=C(Nc1nc(-c2ccc(Cl)s2)cs1)c1cccs1	-8%	?
COc1ccc(CNc2nc(-c3ccoc3)nc3ccccc23)c(OC)c1	-8%	16µM*
Cc1nc(NC(=O)c2ccccc2)sc1-c1csc(NCc2ccco2)n1	5%	16µM*
CN1c2cccc3cccc(c23)N(C)C1c1cccs1	-1%	-5%
Cc1cc(C)c(NC(=O)c2cc3c(=O)n4ccccc4nc3n2C)c(C)c1	-1%	-4%
SMILES	Cruzain Triton	Cruzain inh noDet
Cc1ccc(S(=O)(=O)NC2c3cccc4cccc(c34)C2Sc2nncn2C)cc1 (stereo not drawn)	2%	-8%
C=CCNC(=O)c1ccc(-c2nc(-c3ccc(Cl)c(Cl)c3)cs2)cc1	3%	20µM*
Cc1ccc(-c2nnc(Nc3ccc(O)cc3)c3ccccc23)cc1S(=O)(=O)N1CCCCC1	-1%	-9%
CCc1ccc(S(=O)(=O)c2nnn3c2nc(NCc2ccccc2)c2cc(Cl)ccc23)cc1	-4%	?
O=C(Nc1ccc2ccccc2c1)c1nn(C23CC4CC(CC(C4)C2)C3)cc1Br	4%	10µM*
N#CCCn1c(=O)c(-c2cccs2)nc2cnc(N3CCOCC3)nc21	0%	5%
COc1ccc(Oc2ncc3nc(C)c(=O)n(Cc4cccs4)c3n2)cc1	-6%	13%
CN(C)c1ccc(NS(=O)(=O)c2cc(Cl)ccc2Cl)cc1	-9%	-11%
CCOc1cccc(C(=O)Nc2ccc3oc(-c4ccncc4)nc3c2)c1	-3%	?
Cc1ccccc1Cc1c(C)nc2c(C(=O)NCc3ccc4c(c3)OCO4)cnn2c1C	-18%	-23%
COCCNC(=O)CSc1nc(-c2ccc(F)cc2)[nH]c1-c1ccc(Cl)cc1	1%	-14%
N#Cc1nc(-c2ccc(F)cc2)oc1NCCN1CCOCC1	-4%	-3%
CCC(=O)N1CCc2cc(Br)cc(S(=O)(=O)N3CCC(C(=O)Nc4ccccc4CC)CC3)c21	-12%	?
Cc1ccc(-c2nn(-c3ccccc3)cc2C(=O)OCC(=O)Nc2ncc(Cl)cc2Cl)cc1	-6%	32µM*
O=C(Nc1cccc(Cl)c1)c1c(O)c2c(n(Cc3ccccc3)c1=O)CCCC2	0%	16µM*
Cc1cccc(C(=O)Nc2sc3c(c2C#N)CCCCC3)c1	3%	?
O=c1c(=O)n(-c2ccccc2)ccn1Cc1c(F)cccc1Cl	-2%	-1%
CC1=Nc2cc(C(=O)NCCc3ccc(Cl)cc3)ccc2Sc2c(C)ccc(C)c21	-1%	25µM*
COc1ccc(-c2oc3ncn4nc(-c5ccc(Cl)cc5)nc4c3c2-c2ccc(OC)cc2)cc1	-2%	6%
